Data taken from PubChem BioAssay.
Activity calls are given as the source filed them.

Assays:
[1] = test system: Plasmodium falciparum Sir2 (PF13_0152, Sir2A); test: Plasmodium falciparum Sir2A binding compounds – biochemical, small-molecule microarray, 635 nm fluorescence, primary screen (AID 1098); conditions: fluorescence 635 nm, higher = more signal;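 also: score merges spot fluorescence intensity with its signal-to-noise ratio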
[2] = probe aDKK1 binding to arrayed compounds – biochemical, biotinylated probe, 635/667 nm fluorescence, primary screen (AID 1099); conditions: small-molecule microarray, higher = more signal;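 also: score merges 667nm spot fluorescence with signal to noise across triplicate slides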
[3] = probe aCHRDL2 binding to arrayed compounds – biochemical, biotinylated probe, 635/667 nm fluorescence, primary screen (AID 1100); conditions: small-molecule microarray, higher = more signal
[4] = change in splice reporter luminescence, either direction, cell-based, HEK293, spliceosome inhibition project, primary screen (AID 1101); conditions: HEK293 splicing luciferase reporter, 24 h, higher = more signal, called active from +8 up or from −8 down;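 also: HEK293 cells carrying a splicing-competent luciferase reporter gene; test concentration not given here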
[5] = molecular target: Fibroblast growth factor 10 (Homo sapiens) (UniProt O15520); test: compounds binding fibroblast growth factor 10 – biochemical, small-molecule microarray, 635 nm fluorescence, primary screen (AID 1102); conditions: FGF10 binding, fluorescence 635 nm, higher = more signal
Chain of Fibroblast growth factor 10 (Homo sapiens) (O15520 whole entry, looked up): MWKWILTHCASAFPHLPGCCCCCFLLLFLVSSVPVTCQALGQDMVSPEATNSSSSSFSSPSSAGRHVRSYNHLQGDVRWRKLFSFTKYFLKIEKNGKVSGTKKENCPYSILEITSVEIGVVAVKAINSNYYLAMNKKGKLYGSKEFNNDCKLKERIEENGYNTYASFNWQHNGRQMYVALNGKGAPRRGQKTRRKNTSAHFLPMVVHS

[6] = test system: glycogen synthase kinase-3 (GSK3A per assay name; protocol says GSK3B); test: compounds binding glycogen synthase kinase-3 – biochemical, small-molecule microarray, 635 nm fluorescence, GSK3A, primary screen (AID 1103); conditions: fluorescence 635 nm, higher = more signal; also: the record names both GSK3A and GSK3B
[7] = molecular target: Epidermal growth factor receptor (Homo sapiens) (UniProt P00533); test: compounds binding epidermal growth factor receptor – biochemical, small-molecule microarray, 635 nm fluorescence, primary screen (AID 1104); conditions: EGFR binding, higher = more signal;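 also: score merges 667 nm emission intensity with spot signal to noise over triplicate slides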
Chain of Epidermal growth factor receptor (Homo sapiens) (P00533 whole entry, looked up): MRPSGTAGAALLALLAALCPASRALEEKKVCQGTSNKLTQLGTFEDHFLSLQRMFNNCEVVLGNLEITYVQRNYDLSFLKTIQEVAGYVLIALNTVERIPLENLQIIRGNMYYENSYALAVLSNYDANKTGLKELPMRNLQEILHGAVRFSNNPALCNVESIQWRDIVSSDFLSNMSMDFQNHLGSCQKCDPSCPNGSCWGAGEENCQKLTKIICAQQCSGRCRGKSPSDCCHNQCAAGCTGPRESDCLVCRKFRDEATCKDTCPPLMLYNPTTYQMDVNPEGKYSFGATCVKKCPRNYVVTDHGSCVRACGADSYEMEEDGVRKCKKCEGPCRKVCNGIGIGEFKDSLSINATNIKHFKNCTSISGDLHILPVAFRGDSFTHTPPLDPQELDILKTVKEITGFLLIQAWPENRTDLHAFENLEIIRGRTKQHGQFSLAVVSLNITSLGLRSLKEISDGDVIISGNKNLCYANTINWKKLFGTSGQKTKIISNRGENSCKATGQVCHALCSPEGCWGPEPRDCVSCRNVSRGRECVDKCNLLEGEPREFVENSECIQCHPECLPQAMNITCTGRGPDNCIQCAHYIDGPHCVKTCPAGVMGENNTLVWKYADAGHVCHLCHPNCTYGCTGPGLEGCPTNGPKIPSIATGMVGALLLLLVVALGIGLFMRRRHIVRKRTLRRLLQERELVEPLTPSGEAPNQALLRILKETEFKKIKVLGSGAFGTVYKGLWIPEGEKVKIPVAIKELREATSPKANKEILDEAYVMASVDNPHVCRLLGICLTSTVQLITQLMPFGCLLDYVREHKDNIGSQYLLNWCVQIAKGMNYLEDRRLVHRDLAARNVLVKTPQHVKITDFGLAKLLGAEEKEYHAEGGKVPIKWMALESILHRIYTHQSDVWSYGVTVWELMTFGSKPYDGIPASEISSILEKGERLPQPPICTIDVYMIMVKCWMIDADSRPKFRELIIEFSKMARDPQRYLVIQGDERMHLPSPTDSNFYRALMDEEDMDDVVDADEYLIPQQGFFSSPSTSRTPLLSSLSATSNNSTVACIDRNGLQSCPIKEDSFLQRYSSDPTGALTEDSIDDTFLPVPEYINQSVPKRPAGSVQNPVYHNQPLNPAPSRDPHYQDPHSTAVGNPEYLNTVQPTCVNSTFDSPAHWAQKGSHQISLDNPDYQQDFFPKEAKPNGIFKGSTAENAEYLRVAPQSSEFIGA

[8] = molecular target: Follistatin-related protein 3 (Homo sapiens) (UniProt O95633); test: compounds binding follistatin-related protein 3 – biochemical, small-molecule microarray, 635 nm fluorescence, primary screen (AID 1105); conditions: FSTL3 binding, higher = more signal;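 also: score merges emission near 667 nm and signal to noise per printed spot across three slides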
Chain of Follistatin-related protein 3 (Homo sapiens) (O95633 whole entry, looked up): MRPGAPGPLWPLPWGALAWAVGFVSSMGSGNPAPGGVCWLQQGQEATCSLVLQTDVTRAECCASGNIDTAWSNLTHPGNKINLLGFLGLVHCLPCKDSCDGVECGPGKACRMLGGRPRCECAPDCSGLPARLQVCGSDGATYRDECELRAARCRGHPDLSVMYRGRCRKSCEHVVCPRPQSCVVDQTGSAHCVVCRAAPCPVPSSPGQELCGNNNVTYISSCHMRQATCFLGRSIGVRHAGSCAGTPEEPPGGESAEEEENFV

[9] = molecular target: Dickkopf-related protein 1 (Homo sapiens) (UniProt O94907); test: small molecules binding DKK1 protein – biochemical, small-molecule microarray, 635 nm fluorescence scan, primary screen (AID 1106); conditions: higher = more signal;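 also: score merges emission near 667 nm with signal to noise over three replicate slides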
Chain of Dickkopf-related protein 1 (Homo sapiens) (O94907 whole entry, looked up): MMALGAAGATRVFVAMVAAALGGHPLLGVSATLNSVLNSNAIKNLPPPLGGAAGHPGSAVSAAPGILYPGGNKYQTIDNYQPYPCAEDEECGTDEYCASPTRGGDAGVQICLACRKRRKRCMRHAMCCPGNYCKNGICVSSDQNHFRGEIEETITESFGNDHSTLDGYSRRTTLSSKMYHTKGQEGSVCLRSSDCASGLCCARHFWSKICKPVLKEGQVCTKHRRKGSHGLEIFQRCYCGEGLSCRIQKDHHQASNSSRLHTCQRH

[10] = test system: Inhibin beta A chain (activin A); test: small molecules binding activin A – biochemical, small-molecule microarray, 635 nm fluorescence scan, primary screen (AID 1107); conditions: INHBA, higher = more signal;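 also: mouse activin A protein probed at 4.33 µg/mL on printed slides; score merges bound-protein fluorescence near 667 nm with spot signal-to-noise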
[11] = test system: Human papillomavirus type 1a protein E7 (residues 44-93); test: small molecules binding HPV E7 44-93 – biochemical, small-molecule microarray, residues 44-93, 635 nm fluorescence, primary screen (AID 1108); conditions: fluorescence 635 nm, higher = more signal;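 also: E7 fragment applied at 1 µg/mL in TBST for 1 h at 4 C; score combines spot fluorescence with its signal to noise ratio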
[12] = hepatitis C replication reporter changes, two-sided – Huh7 cells, luciferase reporter, HCV replication inhibitor project, primary screen (AID 1109); conditions: Huh7 HCV replicon luciferase reporter, 48 h; higher = more signal;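 also: huh7 hepatoma cells harbouring a luciferase neomycin HCV replicon reporter; luciferase luminescence as measure of HCV replicon replication; test concentration not given here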
[13] = molecular target: Left-right determination factor 2 (Homo sapiens) (UniProt O00292); test: small molecules binding LEFTY2 protein – biochemical, small-molecule microarray, 635 nm fluorescence scan, primary screen (AID 1110); conditions: higher = more signal
Chain of Left-right determination factor 2 (Homo sapiens) (O00292 whole entry, looked up): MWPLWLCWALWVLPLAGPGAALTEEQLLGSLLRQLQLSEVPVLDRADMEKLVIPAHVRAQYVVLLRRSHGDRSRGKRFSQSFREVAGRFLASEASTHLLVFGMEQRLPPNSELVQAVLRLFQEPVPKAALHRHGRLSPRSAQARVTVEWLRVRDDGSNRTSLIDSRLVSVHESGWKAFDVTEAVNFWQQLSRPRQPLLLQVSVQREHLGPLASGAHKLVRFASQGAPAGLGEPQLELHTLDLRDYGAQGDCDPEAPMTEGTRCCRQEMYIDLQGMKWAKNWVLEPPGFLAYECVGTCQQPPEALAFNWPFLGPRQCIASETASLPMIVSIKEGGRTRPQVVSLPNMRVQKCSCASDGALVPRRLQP

[14] = molecular target: Calmodulin-1 (Homo sapiens) (UniProt P0DP23); test: small molecules binding calmodulin-1 with EGTA – biochemical, small-molecule microarray, Cy5-labelled CALM1, profiling panel (AID 1111); conditions: Cy5-CALM1 binding fluorescence, higher = more signal;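 also: labelled calmodulin applied in Tris saline Tween buffer holding calcium plus EGTA and DTT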
[15] = molecular target: Calmodulin-1 (Homo sapiens) (UniProt P0DP23); test: small molecules binding Ca-loaded calmodulin-1 – biochemical, small-molecule microarray, Cy5-labelled CALM1, plus calcium, artefact control for SMM control-protein annotation, profiling panel (AID 1112); conditions: Cy5-CALM1 binding fluorescence, higher = more signal;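 also: score merges spot fluorescence with signal to noise from triplicate slides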
[16] = probe aWnt5a binding to arrayed compounds – biochemical, biotinylated probe, 635/667 nm fluorescence, primary screen (AID 1113); conditions: small-molecule microarray, higher = more signal;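 also: score merges 667 nm fluorescence intensity with signal-to-noise per printed feature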
[17] = probe aShh binding to arrayed compounds – biochemical, biotinylated probe, 635/667 nm fluorescence, primary screen (AID 1114); conditions: small-molecule microarray, higher = more signal;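 also: probe is biotin-labelled aShh protein from a stem cell growth factor screen; measures binding of labelled protein to compounds printed on the slide; score merges feature fluorescence at 667 nm with signal-to-noise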
[18] = probe aNog binding to arrayed compounds – biochemical, biotinylated probe, 635/667 nm fluorescence, primary screen (AID 1115); conditions: small-molecule microarray, higher = more signal;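 also: probe is biotinylated aNog protein used at 0.15 µg/mL for 1 h at 4 C; z-score combines 667 nm fluorescence of each spot with its signal to noise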
[19] = molecular target: Torsin-1A-interacting protein 1 (Homo sapiens) (UniProt Q5JTV8); test: compound microarray binding of lysate hLAP1 – cell lysate, small-molecule microarray, COS7 lysate, 635/667 nm fluorescence, primary screen (AID 1116); conditions: 635 nm fluorescence, higher = more signal
Chain of Torsin-1A-interacting protein 1 (Homo sapiens) (Q5JTV8 whole entry, looked up): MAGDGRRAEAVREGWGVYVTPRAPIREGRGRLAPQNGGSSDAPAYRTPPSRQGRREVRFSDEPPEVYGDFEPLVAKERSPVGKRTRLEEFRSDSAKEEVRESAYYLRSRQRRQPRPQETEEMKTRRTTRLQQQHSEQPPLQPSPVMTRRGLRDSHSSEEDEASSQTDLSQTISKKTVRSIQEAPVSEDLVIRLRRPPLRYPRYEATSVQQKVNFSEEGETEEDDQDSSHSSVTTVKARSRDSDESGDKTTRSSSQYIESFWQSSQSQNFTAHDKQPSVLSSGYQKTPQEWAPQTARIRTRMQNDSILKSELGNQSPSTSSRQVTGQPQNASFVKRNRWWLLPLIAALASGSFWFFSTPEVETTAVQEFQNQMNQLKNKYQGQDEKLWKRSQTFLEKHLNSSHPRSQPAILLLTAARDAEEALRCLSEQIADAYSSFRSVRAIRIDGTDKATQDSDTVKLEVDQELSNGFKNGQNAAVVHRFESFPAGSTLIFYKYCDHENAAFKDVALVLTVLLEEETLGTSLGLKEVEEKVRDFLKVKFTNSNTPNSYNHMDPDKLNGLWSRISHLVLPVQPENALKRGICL

[20] = molecular target: Alpha-bungarotoxin (Bungarus multicinctus) (UniProt P60615); test: compounds binding labelled alpha-BTX control protein – biochemical, small-molecule microarray, Alexa647 label, 635/667 nm fluorescence, artefact control for SMM control protein annotation, profiling panel (AID 1117); conditions: alpha-BTX-A647 binding fluorescence, higher = more signal
Chain of Alpha-bungarotoxin (Bungarus multicinctus) (P60615 whole entry, looked up): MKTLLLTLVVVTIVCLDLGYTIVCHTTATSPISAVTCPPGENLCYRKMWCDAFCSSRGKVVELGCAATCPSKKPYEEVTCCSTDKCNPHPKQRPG

Row | Structure (SMILES) | composite z-score [1] | composite z-score [2] | composite z-score [3] | z-score [4] | composite z-score [5] | composite z-score [6] | composite z-score [7] | composite z-score [8] | composite z-score [9] | composite z-score [10] | composite z-score [11] | z-score [12] | composite z-score [13] | composite z-score [14] | composite z-score [15] | composite z-score [16] | composite z-score [17] | composite z-score [18] | composite z-score [19] | composite z-score [20]
1 | C=CCOC(=O)[C@@H]1[C@H]2C(=O)O[C@H](c3ccccc3)[C@H](c3ccccc3)N2[C@H](c2ccc(OCCOC(=O)[C@H]3C[C@H]4C(=O)NCC(=O)N4[C@H]3c3cccc(OCCO)c3)cc2)[C@@]12C(=O)Nc1ccc(I)cc12 | 1.53 | 0.512 | 0.494 | 0.789 (inactive) | 0.742 | 1.36 | 0.725 | 1.23 | 1.11 | 0.118 | 0.534 | -0.582 | 0.553 | 1.33 | 0.0237 | -0.0327 | 0.147 | -0.381 | 1.61 | 1.39
2 | COCCOC(=O)N1C(=O)[C@@]2(c3cc(C#CCCO)ccc31)[C@H](c1ccc(OCCO)cc1)N1[C@H](c3ccccc3)[C@H](c3ccccc3)OC(=O)[C@H]1[C@@H]2C(=O)N1CCCCCCC1 | 1.23 | 2.43 | 1.51 | 0.458 (inactive) | 1.25 | 1.32 | 1.32 | 1.54 | 1.85 | 1.73 | 0.371 | -0.882 | 1.39 | 1.99 | 0.953 | 0.779 | 0.599 | 0.952 | 3.39 | 2.3
3 | CC(C)=C1C(=O)C(c2ccccc2)=C2CN3C(=O)N(CCc4ccccc4)C(=O)[C@]3(C)[C@H]21 | 1.27 | 0.915 | 1.13 | 1.15 (inactive) | 0.139 | -0.701 | -0.276 | -0.0755 | -0.538 | 1.02 | 0.186 | -0.44 | -0.245 | 1.16 | 0.0844 | 0.0825 | 0.748 | 0.794 | 0.149 | 0.196
4 | COCCCNC(=O)[C@@]1(Sc2ccc(C)cc2)CC(=O)N(Cc2ccccc2C(F)(F)F)[C@@H]1c1ccc(CO)cc1I | 0.284 | 0.583 | 1.07 | -0.411 (inactive) | -1.02 | -0.981 | -1.44 | -1.73 | -0.831 | 1.02 | -0.779 | -0.817 | -1.47 | -0.376 | 1.04 | -0.139 | -0.0769 | 0.595 | -0.181 | -1.2
5 | CN(C)CCCCNC(=O)[C@H]1C[C@H]2C(=O)N3CCC[C@H]3C(=O)N2[C@H]1c1cccc(OCCO)c1 | 1.67 | 0.0092 | 0.833 | -0.0803 (inactive) | 0.425 | 0.676 | -0.497 | -0.0327 | -0.0023 | 0.0098 | 1.4 | -0.0955 | -0.35 | 0.915 | 0.836 | -0.144 | 0.134 | 1.14 | 0.495 | 1.43
6 | C=CC1c2cc(O)c(OC)cc2CCN1C (stereo not given) | 0.21 | 0.416 | 0.759 | 0.978 (inactive) | -0.169 | -1.24 | -0.534 | -0.332 | -0.26 | 0.725 | -0.728 | -1.02 | -0.94 | 0.504 | 1.04 | -0.112 | -0.243 | -0.348 | 0.381 | -0.383
